In PubChem BioAssay AID777 (Sanford-Burnham Center for Chemical Genomics, 2007):
Screen size: about 96,000 compounds; about 19,000 (20%) were called active. A selection follows. Values without a mark were called inactive.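 Rule for the calls: active = blocking of liver enzyme CYP2C9 beyond about 50% at 5 µM (limit read from the data); inactive = the rest.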

biological target: Cytochrome P450 2C9 (Homo sapiens) (UniProt P11712); assay: blockers of cytochrome P450 2C9 activity – biochemical, luminescence, ADME assay, primary screen (AID 777); conditions: CYP2C9 Supersomes, luciferin-H conversion, at 5 µM, active compounds read high
Sequence (P11712 whole entry, looked up): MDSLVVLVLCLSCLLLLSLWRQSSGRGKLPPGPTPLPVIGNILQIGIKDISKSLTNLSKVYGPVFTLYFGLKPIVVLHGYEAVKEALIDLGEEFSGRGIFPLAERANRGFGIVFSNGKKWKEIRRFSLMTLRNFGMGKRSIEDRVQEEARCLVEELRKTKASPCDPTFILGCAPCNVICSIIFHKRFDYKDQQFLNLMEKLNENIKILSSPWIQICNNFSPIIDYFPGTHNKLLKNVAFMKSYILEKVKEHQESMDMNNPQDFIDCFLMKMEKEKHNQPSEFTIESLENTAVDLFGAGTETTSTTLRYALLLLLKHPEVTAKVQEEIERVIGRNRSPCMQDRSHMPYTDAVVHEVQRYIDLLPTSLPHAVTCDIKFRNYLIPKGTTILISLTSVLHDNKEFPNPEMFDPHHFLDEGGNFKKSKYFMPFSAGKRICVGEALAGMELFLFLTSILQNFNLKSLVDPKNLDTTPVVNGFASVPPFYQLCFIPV

| Compound | inhibition |
| --- | --- |
| O=C(CCS(=O)(=O)Cc1ccccc1F)NCCCN1CCCCC1 | -0.3% |
| Cc1[nH]n(-c2cccc(Cl)c2)c(=O)c1-c1ccc(Cl)cc1 | -1% |
| CC(C(=O)N1CCOCC1)N1c2cccc3cccc(c23)S1(=O)=O (configuration not stated) | -30.6% |
| CCc1ccccc1NC1c2ccccc2C(=O)N1c1cccnc1 (configuration not stated) | 15.2% |
| COc1ccc(OC)c(C(c2nnnn2C(C)(C)C)N2CCc3ccccc3C2)c1 (configuration not stated) | 98.9% (active) |
| Cn1c(=O)[nH]c(=O)c2c1nc(Br)n2CCCCSc1nc2ccccc2o1 | 67.6% (active) |
| COc1ccc(OC)c(CN2C(=O)CCC2(C)C(=O)NC2CCCCCC2)c1 (configuration not stated) | 30% |
| CC(C)(CNC(=O)c1cc(=O)[nH]c2ccccc12)N1CCOCC1 | 8% |
| CCCOc1ccc(N2C(=O)CC(N(CCc3ccc(S(N)(=O)=O)cc3)C(C)=O)C2=O)cc1 (configuration not stated) | -11.4% |
| O=C(Nc1ccc(S(=O)(=O)N2CCCCC2)cc1)c1cnccn1 | 23.2% |
| CN(C)c1ccnc2sc3c(=O)n(Cc4ccccc4)cnc3c12 | 49.6% |
| O=C(CC1Oc2ccccc2NC1=O)NCCCN1CCN(Cc2ccccc2)CC1 (configuration not stated) | -28.8% |
| COC(=O)C1=C(C)Nc2ncnn2C1c1cccnc1 (configuration not stated) | -19.5% |
| O=C(Cn1nnc(-c2ccc3c(c2)OCO3)n1)NCc1ccco1 | 16.6% |
| Cc1ccc(NC2=NC(c3ccccc3)n3c(nc(C)cc3=O)N2)cc1 (configuration not stated) | 35.5% |
| COC(=O)c1ccc(NC(=O)CSc2nnc(CNc3ccc(OC)cc3)n2C)cc1 | 34% |
| Cc1ccc(C(=O)NC2CC(C)(C)NC(C)(C)C2)c(C)c1 | -6.6% |
| CCCCN(CCCC)C(=O)CCS(=O)(=O)c1ccc2c(c1)n(C)c(=O)c(=O)n2C | 14.4% |
| Cc1ccnc(N2C(=O)c3ccccc3C2Nc2ccc3c(c2)OCCO3)c1 (configuration not stated) | 71% (active) |
| OC(COc1ccc2c(c1)CCC2)CN1CCN(c2cccc(Cl)c2)CC1 (configuration not stated) | -14.4% |
| CCS(=O)(=O)Nc1ccc(C2=NN(S(=O)(=O)c3ccc(F)cc3)C(c3ccco3)C2)cc1 (configuration not stated) | 87.7% (active) |
| COc1ccc(C)cc1NC(=O)CCS(=O)(=O)c1cccc2nonc12 | 34.9% |
| CC(C)C(=O)OCC(=O)Nc1ccc2c(c1)CCC2 | -0.6% |
| CC(C)N(C(=O)Cn1c(SCC(=O)N2CCN(c3ccccc3)CC2)nc2ccccc21)C(C)C | 14.3% |
| CCC(C)(C)n1nnnc1C(c1ccccc1OC)N1CCSCC1 (configuration not stated) | 17% |
| COC(=O)CSC1=C(C#N)C(c2ccccc2OC)C(C(=O)OC)C(=O)N1 (configuration not stated) | 24% |

| Compound | inhibition |
| --- | --- |
| COc1cc(C(=O)N2CCN(C/C=C/c3ccccc3)CC2)cc(OC)c1C | 67.7% (active) |
| COc1ccc2nc(SCC(=O)Nc3c(C)cc(C)cc3C)[nH]c2c1 | 81.5% (active) |
| CCOC(=O)N1CCN(S(=O)(=O)c2cc3c(cc2C)NC(=O)CO3)CC1 | -21.5% |
| CCN1C(=O)CS/C1=N\c1nccs1 | 17.8% |
| COc1cccc(-c2cc3nc4c(c(N5CCC6(CC5)OCCO6)n3n2)CCCC4)c1 | 49.8% |
| CCCOc1ccccc1C1CC(=O)Nc2cc3c(cc21)OCO3 (configuration not stated) | 94.4% (active) |
| C=CCn1c(SCn2nnc3ccccc3c2=O)nnc1-c1ccc(Cl)cc1 | 67.1% (active) |
| C=CCN1C(=O)C(O)(CC(=O)c2ccc(Cl)cc2)c2ccccc21 (configuration not stated) | 67.9% (active) |
| CC1(C)CC(=O)c2cc(OCC(=O)NCC3CCCO3)ccc2O1 (configuration not stated) | 18.5% |
| CCSc1nnc(-c2cc3c(s2)-c2ccccc2CC3)o1 | -16.8% |
| COC(=O)/C(=C\Nc1ccccc1)NC(=O)c1ccc(Cl)cc1Cl | 33.9% |
| Cc1ccc(-c2nn(-c3ccccc3)cc2CN(Cc2ccccc2)C(=O)CCC(=O)O)o1 | 65.1% (active) |
| O=C1C(=O)N(c2ccccc2)c2ccccc21 | 4.1% |
| O=C(O)CN(Cc1ccco1)S(=O)(=O)c1ccccc1 | -2.7% |
| CN=C1SC(C(=O)O)CC(=O)N1C (configuration not stated) | -6.4% |
| COC(=O)c1ccc(Cc2ccccc2)o1 | -29.6% |
| CCN1CCC(=NNC(=O)c2ccc(C)c([N+](=O)[O-])c2)CC1 | 7.3% |
| O=C1C=C(c2ccc(Cl)cc2)C(=O)N1Nc1ccccc1 | 45.5% |
| CC(NC(=O)CSc1nc2c(cc1C#N)CN(C)CC2)c1ccccc1 (configuration not stated) | 74.5% (active) |
| Cc1ccc(Nc2nc(CSc3nnnn3-c3ccccc3)cc(=O)[nH]2)cc1 | 42.5% |
| O=S(=O)(/C=C/c1ccccc1)NCCc1ccccn1 | -35.1% |
| CCOC(=O)c1csc(NC(=O)c2ccc(S(=O)(=O)N3CCCC3)cc2)n1 | -12.7% |
| O=C(Nc1cccc(OCC(=O)N2CCOCC2)c1)C1CCCCC1 | -6.8% |
| CC(C)c1nc(N2CCOCC2)c(C#N)c2c1COC(C)(C)C2 | 61.7% (active) |
| CC(=O)N1CSCC1C(=O)O (configuration not stated) | 6.7% |
| O=C1CC(Sc2ncn[nH]2)C(=O)N1c1ccccc1 (configuration not stated) | -21.9% |

| Compound | inhibition |
| --- | --- |
| COc1ccccc1C(=O)C(O)c1ccccc1OC (configuration not stated) | -2.8% |
| Cc1cc2c(cc1C)NC(c1ccccn1)C1=C(CC(C)(C)CC1=O)N2 (configuration not stated) | -11.2% |
| COc1ccc(C2C(C#N)=C(N)Oc3cc(N)ccc32)cc1OC (configuration not stated) | 85.7% (active) |
| O=[N+]([O-])c1cccc(-c2nnc3c4ccccc4c4ccccc4n23)c1 | 11.9% |
| c1ccc2[nH]c(NCCN3CCOCC3)nc2c1 | -29.7% |
| CCCc1cc(=O)[nH]c(SCC(=O)c2cc(C)n(CCC)c2C)n1 | 5.3% |
| N#Cc1c(N)nc2c3c(sc(=N)c2c1N)NC(=O)CC3c1ccccc1Cl (configuration not stated) | 8.6% |
| Cc1ccc(C2=CSC3=NS(=O)(=O)CCN23)cc1C | -9.4% |
| COc1ccc(OC)c(C2N(c3ccccn3)C(=O)C3CCCN32)c1 (configuration not stated) | 10.9% |
| CCc1nnc(NC(=O)c2ccc(S(=O)(=O)NC3CCCCC3)cc2)s1 | 20.2% |
| COc1ccc(NC(=O)c2c(C)oc3c2CCCC3)cc1 | 15.4% |
| O=C(O)COc1nsnc1N1CCOCC1 | -22.9% |
| COc1cccc(N(CC(=O)NCCSc2ccccn2)S(C)(=O)=O)c1 | 38.4% |
| CCn1c(O)c2ccc(C(=O)N=NC(=O)c3cccnc3)cc2c1O | -3.1% |
| Cc1cc(C(F)F)n2nc(C(=O)Nc3ccc(S(=O)(=O)NC45CC6CC(CC(C6)C4)C5)cc3)nc2n1 | 24.7% |
| CC(C)(C)c1cc(C(=O)NCc2cccnc2)ccn1 | 12.2% |
| COc1ccc(N(CCC#N)S(=O)(=O)c2ccc(Cl)cc2)cc1 | 19.8% |
| O=C(CCCCCn1c(=O)[nH]c2ccccc2c1=O)NCCc1c[nH]c2ccccc12 | 63.8% (active) |
| Cc1ccc(OCCCC(=O)Nc2ccc(N3CCOCC3)cc2)cc1 | 15.2% |
| Cc1c(Br)c([N+](=O)[O-])nn1C(C)C(=O)Nc1nccs1 (configuration not stated) | 73.2% (active) |
| CC(C)(C)c1ccc(NC(=O)NCc2ccco2)cc1 | -17.8% |
| Cc1cc(C)c2nc(SCCC#N)nc(C)c2c1 | -19.9% |
| Cc1ccc(S(=O)(=O)NCCSC(C)(C)C)cc1 | 23.6% |
| CCCNC(=O)Nc1ccccc1C(=O)Nc1ccc(OC)cc1 | 44.3% |
| COc1ccc(OC)c(N=Cc2c(O)[nH]c3ccccc23)c1 | 15.1% |
| CC(C)c1ccc(C(=O)NCCCc2ccccc2)cc1 | 37.2% |

| Compound | inhibition |
| --- | --- |
| Cc1cc2ccccc2n1CCNC(=O)COc1ccc2ccccc2c1 | 33.5% |
| c1ccc(CC2CCN(c3nc4ccccc4n4cnnc34)CC2)cc1 | 20.5% |
| COc1ccc(C(=O)CSc2n[nH]c(N)n2)cc1 | 2.8% |
| COC(=O)c1ccc(NC(=O)c2ccco2)cc1 | 24% |
| CCCCn1c(CN2CCN(CCO)CC2)nc2ccccc21 | 1.5% |
| Nc1ccc(SCCN2C(=O)c3ccccc3C2=O)cc1 | 71.9% (active) |
| Cn1c(=O)oc2cc(S(=O)(=O)N3CCC(C(=O)Nc4ccc(OC(F)(F)F)cc4)CC3)ccc21 | -62.7% |
| O=C(CSc1nnc(Cn2cnc3ccccc32)o1)c1ccccc1 | 32.1% |
| O=C(OCC(=O)c1cccs1)C1=COCCO1 | 0.5% |
| COc1ccc(CNc2ccc3c(c2)CCC3)cc1OC | 7.2% |
| O=S(=O)(NCc1cccnc1)c1ccc(Br)s1 | 14.7% |
| O=S1(=O)CCN2C(=N1)SC1=C2CCN(Cc2ccccc2)C1 | 0.4% |
| COC(=O)CN(c1nc(C)c(Cl)c(OC)n1)S(=O)(=O)c1ccc(C)cc1 | 34.3% |
| CC1=C(C(=O)Nc2ccc(Cl)cc2)C(c2ccco2)NC(=O)N1 (configuration not stated) | 0.4% |
| O=C(O)c1ccc(NC(=O)C2CCCCC2)cc1 | -25.8% |
| Cc1ccc(C2=NN(C)c3nc4ccccc4n3C2)cc1 | 6.9% |
| Cc1cc(SCC(=O)c2ccccc2)nc(SCC(=O)c2ccccc2)n1 | 66.3% (active) |
| Cc1cccc(N(CC(=O)Nc2ccc(-c3nc4ccc(C)cc4s3)cc2)S(C)(=O)=O)c1 | 6.7% |
| Cc1noc(C)c1COC(=O)Cn1c(C)nc2ccccc21 | 10.7% |
| c1ccc(-c2cc(-c3nnc4sc(-c5ccccn5)nn34)[nH]n2)cc1 | -2.3% |
| COc1ccc(Cc2nnc(NS(=O)(=O)Cc3ccccc3)s2)cc1 | 60.3% (active) |
| CC1(C)CC(=O)C(C=NCc2cccnc2)=C(O)C1 | -14.4% |
| Cc1nc(N2CCOCC2)nc2c1CCCC2 | -1.5% |
| Cc1ccc2c(c1)N(CC(=O)N1CCCc3ccccc31)C(=O)C(C)O2 (configuration not stated) | 22% |
